Data on one compound can be found in PubChem BioAssay AID1159580 (chemical genetic matrix, 2015).

This test is described as follows: chemical genetic growth profiling, strain panel (AID 1159580).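 Also: tested at 20 µM; growth read once vehicle control cultures reached saturation at 30 °C; 1 = growth at the plate median or of vehicle wells; lower values mean less growth of the strain.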 Conditions: S. cerevisiae deletion strains, growth OD.

Structures are written as SMILES. Screen size: about 5,500 compounds; about 2,000 (36%) were called active. Roughly 18% stayed inconclusive and do not appear here. Some of the results follow. Values without a mark were called inactive. Rule as the data show it: active = normalized growth mostly below about 0.91 (no sharp cut-off); inconclusive = no clear call, values can overlap the other calls; inactive = mostly above about 0.92.

On to `O=Nc1ccc2oc(=O)ccc2c1`, for which the normalized growth is 0.945 (locus YAL013W, strain DEP1, stronger effect = lower value); 0.985 (locus YAL040C, strain CLN3, stronger effect = lower value); 0.973 (locus YCL061C, strain MRC1 (second series), stronger effect = lower value); 0.917 (locus YDR363W, strain ESC2, stronger effect = lower value); 1.01 (locus YER002W, strain NOP16, stronger effect = lower value); 0.98 (locus YGR078C, strain PAC10, stronger effect = lower value). In addition, the normalized growth reads like this: (locus YGR229C, strain SMI1, stronger effect = lower value) 0.846 (active); (locus YMR263W, strain SAP30, stronger effect = lower value) 0.989; (locus YNL175C, strain NOP13, stronger effect = lower value) 0.994; (locus YNL197C, strain WHI3, stronger effect = lower value) 0.989; (locus YNL224C, strain SQS1, stronger effect = lower value) 0.995; (locus YNL322C, strain KRE1, stronger effect = lower value) 1. Further, the normalized growth (locus YOR083W, strain WHI5 (second series), stronger effect = lower value) was 0.906; the normalized growth (locus YPL055C, strain LGE1, stronger effect = lower value) was 0.896; the normalized growth (locus YPL241C, strain CIN2, stronger effect = lower value) was 0.999.
